The values that follow come from PubChem BioAssay.

Calls of active or inactive are those of the source. Unless noted, how the calls were made is not given here.

A short description of test [1]: compound effects on lung adenocarcinoma cell viability – A549, calcein-AM fluorescence, 48 h, basal, profiling panel (AID 1162). Further: test concentration not given here. The note with it: higher = more signal.
Test [2] is described as follows: compound effects on differentiated 3T3-L1 adipocyte viability – cell-based, 3T3-L1 adipocytes, calcein-AM fluorescence, 48 h, basal, profiling panel (AID 1163). Further: test concentration not given here. Particulars: 3T3-L1 adipocytes viability, higher = more signal.
Test [3] is described as follows: compound effects on hepatocellular carcinoma cell viability – HepG2, calcein-AM fluorescence, 48 h, basal, profiling panel (AID 1164). Further: test concentration not given here. Particulars: higher = more signal.
The nature of test [4]: compound effects on multiple myeloma cell viability – MM1S, calcein-AM fluorescence, 48 h, basal, profiling panel (AID 1165).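 Further: viability of MM1S multiple myeloma cells under basal unstimulated conditions; test concentration not given here.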 Particulars: higher = more signal.
A short description of test [5]: calcein-AM signal in unstimulated myeloma cells – cell-based, calcein-AM fluorescence, 48 h, PK04 Diversity Set, profiling panel (AID 1166).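 Further: cells grown under basal conditions without added stimulus; test concentration not given here.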 The note with it: RPMI8226 myeloma viability, higher = more signal.
Test [6] is described as follows: JC-1 mitochondrial signal, unstimulated HepG2 cells – cell-based, JC-1 fluorescence, 24 h, 100 nL compound, profiling panel (AID 1167). Further: test concentration not given here. The note with it: HepG2 mitochondrial potential, higher = more signal.
Test [7] in a line: JC-1 mitochondrial signal, unstimulated adipocytes – cell-based, JC-1 fluorescence, 3T3-L1 adipocytes, 24 h, 100 nL compound, profiling panel (AID 1168). Further: test concentration not given here. Particulars: JC-1 mitochondrial fluorescence, higher = more signal, called active from +8 up or from −8 down.
Test [8] in a line: JC-1 mitochondrial signal, unstimulated myeloma cells – cell-based, JC-1 fluorescence, RPMI8226, 24 h, 100 nL compound, profiling panel (AID 1169). Further: test concentration not given here. The note with it: JC-1 mitochondrial potential fluorescence, higher = more signal.
The nature of test [9]: JC-1 mitochondrial signal, unstimulated MM1S myeloma – cell-based, JC-1 fluorescence, 24 h, 100 nL compound, profiling panel (AID 1170). Further: test concentration not given here. The note with it: MM1S mitochondrial potential, higher = more signal.
Test [10] is described as follows: resazurin metabolic signal in A549 cells – cell-based, resazurin fluorescence, 24 h, PK04 Diversity Set, profiling panel (AID 1171). Further: test concentration not given here. Particulars: A549 viability, higher = more signal, called active from +8 up or from −8 down. (In general: The colour change of resazurin is a common sign of viable cells or microbes.)
The nature of test [11]: resazurin metabolic signal in HepG2 cells – cell-based, resazurin fluorescence, 24 h, PK04 Diversity Set, profiling panel (AID 1172). Further: test concentration not given here. The note with it: HepG2 viability, higher = more signal.
A short description of test [12]: budding yeast growth changes without added modifier – OD600, strain BY4716, 24 h, basal condition, primary screen (AID 1173). Particulars: S. cerevisiae BY4716 growth, OD600, 24 h; higher = more signal, called active from +8 up or from −8 down.
Test [13] can be described thus: viability profiling in MM1S myeloma cells – cell-based, resazurin fluorescence, basal, 24 h, PK04 Diversity Set, profiling panel (AID 1174). Further: test concentration not given here. The note with it: higher = more signal, called active from +8 up or from −8 down.
In test [14] the target is Dihydroorotate dehydrogenase (quinone), mitochondrial (Plasmodium falciparum (isolate 3D7)) (UniProt Q08210). As to the kind of experiment: inhibition of P. falciparum DHODH – biochemical, C-terminal His tag, absorbance 600 nm, primary screen (AID 1175).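 Further: recombinant parasite enzyme with a five histidine tag at its C terminus; test concentration not given here.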 The note with it: PfDHODH enzyme, DCIP absorbance 600 nm; higher = more signal, called active from +8 up or from −8 down.

The nature of test [15]: inhibition of PAO1 biofilm formation – strain PAO1, LB-PBS medium, absorbance 600 nm, primary screen (AID 1176). Further: test concentration not given here. The note with it: P. aeruginosa PAO1 growth/biofilm, A600, 12 h; higher = more signal.
Test [16] can be described thus: growth modulation of vineyard yeast isolate – strain RM11-1a, OD600, basal, 24 h, primary screen (AID 1177).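 Further: cultures grown under basal conditions with no added stressor; test concentration not given here.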 Particulars: S. cerevisiae RM11-1a growth, OD600, 24 h; higher = more signal, called active from +8 up or from −8 down.
Test [17] in a line: growth of efflux-deficient E. coli DRC39 – strain DRC39, OD650, 24 h, E. coli filamentation inducers, primary screen (AID 1178).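 Further: growth measured as culture turbidity by optical density at 650 nm; test concentration not given here.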 The note with it: E. coli DRC39 acrAB, higher = more signal, called active from +8 up or from −8 down.
Test [18] can be described thus: growth of efflux-deficient E. coli DRC39 – strain DRC39, OD650, 48 h, E. coli filamentation inducers, primary screen (AID 1179).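 Further: screen aims at cell division blockers that make cells filament.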 Particulars: E. coli DRC39 delta-acrAB growth, higher = more signal, called active from +8 up or from −8 down.
Test [19] can be described thus: viability profiling in RPMI8226 myeloma cells – cell-based, resazurin fluorescence, basal, 24 h, PK04 Diversity Set, profiling panel (AID 1180).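 Further: RPMI8826 multiple myeloma cell line at 5000 cells per well; test concentration not given here.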 Particulars: higher = more signal.
Test [20] addresses E3 ubiquitin-protein ligase XIAP (Homo sapiens) (UniProt P98170). Description: small molecules binding XIAP protein – biophysical, small-molecule microarray, fluorescence 635 nm, primary screen (AID 1181).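 Further: score merges 667 nm emission and signal to noise over triplicate slides.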 Particulars: higher = more signal.

Chain of E3 ubiquitin-protein ligase XIAP (Homo sapiens) (P98170 whole entry, looked up): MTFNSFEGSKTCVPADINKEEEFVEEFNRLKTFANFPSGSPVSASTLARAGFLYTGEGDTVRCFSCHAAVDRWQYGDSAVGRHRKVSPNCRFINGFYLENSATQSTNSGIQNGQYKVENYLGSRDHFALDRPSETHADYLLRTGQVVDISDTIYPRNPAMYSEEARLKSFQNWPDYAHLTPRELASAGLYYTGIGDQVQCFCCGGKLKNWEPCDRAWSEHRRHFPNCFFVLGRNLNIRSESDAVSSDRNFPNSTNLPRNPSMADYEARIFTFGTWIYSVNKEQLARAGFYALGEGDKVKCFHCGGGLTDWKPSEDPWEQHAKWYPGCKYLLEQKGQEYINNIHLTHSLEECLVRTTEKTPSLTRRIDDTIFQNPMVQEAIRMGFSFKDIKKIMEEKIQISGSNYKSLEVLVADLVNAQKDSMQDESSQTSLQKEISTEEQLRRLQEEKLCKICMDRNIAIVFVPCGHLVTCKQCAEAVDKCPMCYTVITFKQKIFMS
Chain of Dihydroorotate dehydrogenase (quinone), mitochondrial (Plasmodium falciparum (isolate 3D7)) (Q08210 whole entry, looked up): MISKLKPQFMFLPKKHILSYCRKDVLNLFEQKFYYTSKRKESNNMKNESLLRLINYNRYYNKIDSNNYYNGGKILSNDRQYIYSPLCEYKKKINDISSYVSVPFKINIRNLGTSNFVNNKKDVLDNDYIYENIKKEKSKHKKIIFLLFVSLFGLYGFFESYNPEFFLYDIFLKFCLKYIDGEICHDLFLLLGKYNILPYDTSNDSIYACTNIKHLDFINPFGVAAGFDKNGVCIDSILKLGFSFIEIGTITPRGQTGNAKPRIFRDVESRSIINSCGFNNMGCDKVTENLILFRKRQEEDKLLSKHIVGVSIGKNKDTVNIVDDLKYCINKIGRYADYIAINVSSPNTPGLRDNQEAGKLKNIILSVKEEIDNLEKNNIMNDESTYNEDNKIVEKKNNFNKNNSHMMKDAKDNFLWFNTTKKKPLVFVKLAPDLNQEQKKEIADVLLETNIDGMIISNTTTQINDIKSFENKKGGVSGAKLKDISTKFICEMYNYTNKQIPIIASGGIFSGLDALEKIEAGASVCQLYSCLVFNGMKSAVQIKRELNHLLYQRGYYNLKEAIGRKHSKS

As for `COC(=O)[C@@]1(Cc2ccccc2N=[N+]=[N-])COC(c2ccc(OCCCO)cc2)=N1`, the z-score was -0.851 in test [1]; -1.01 in [2]; -0.388 in [3]; -3.53 in test [4]; -2.82 in [5]; -0.472 in [6]. The z-score in [7] was -0.605 (inactive); in test [8] it was -0.125; in test [9], -0.0849; in [10] it was 0.468 (inactive); in [11] it was -0.799; in [12], -10.7 (active). In addition, the z-score in [13] was -1.43 (inactive); in test [15], 0.907 (inactive); in [16] it was 1.42 (inactive); in [17], -0.993 (inactive); in [18], -1.46 (inactive); in test [19], -0.496. Besides, the composite z-score in test [14] is 0.215 (inactive); in [20] it was 0.0593.
Regarding `COC(=O)[C@@]1(Cc2ccc(F)cc2)[C@H]2c3cc(C(=O)N(C)C)n(CCc4ccccn4)c3C[C@H]2CN1C(=O)c1ccccc1`, the z-score in test [1] is -0.619; in test [2] it was 0.698; in [3] it was -1.39; in test [4], 0.0635; in [5], -0.722; in test [6] it was -0.0662. In addition, the z-score in test [7] was -0.539 (inactive); in test [8] it was -0.153; in test [9], 0.95; in [10], 0.429 (inactive); in test [11], 0.244; in test [12] it was 0.676 (inactive). For the same molecule, the z-score in test [13] is -0.309 (inactive); in test [15] it was 0.0944 (inactive); in [16], -0.182 (inactive); in [17] it was 0.2 (inactive); in [18] it was -1.02 (inactive); in [19], 0.357. Further, the values for the composite z-score in [14] and in test [20] were -0.804 (inactive) and 0.254, respectively.
As to `COc1ccc([Si](C)(C)[C@@H]2[C@@H](CCn3cc([C@H](O)c4ccccc4)nn3)O[C@]3(C(=O)N(Cc4cccc(N5CCOC5=O)c4)c4ccccc43)[C@H]2C)cc1`, the z-score is 1.6 in [1]; -0.392 in test [2]; 1.31 in [3]; -2.15 in test [4]; 0.274 in [5]; 1.84 in test [6]. Further, the z-score in test [7] is 2.73 (inactive); in test [8], -0.671; in test [9], -0.0958; in test [10], 0.181 (inactive); in test [11] it was 0.194; in test [12], -0.611 (inactive). Also, the z-score in test [13] was -2.91 (inactive); in [15], 1.35 (inactive); in test [16], 1.98 (inactive); in test [17] it was 1.44 (inactive); in test [18], 1.45 (inactive); in test [19], -0.424. Also, the results for the composite z-score in [14] and in test [20] were 0.539 (inactive) and -0.102, respectively.
Take `N#Cc1ccc(NN2C(C(O)c3cccs3)C=CC3C(=O)N(c4ccccc4)C(=O)C32)cc1` (stereo not given): the z-score in [1] was 0.594; in test [2], -0.327; in test [3], 1.01; in [4], -0.0964; in test [5], -0.598; in [6], -0.307. Besides, the z-score in test [7] was -0.0937 (inactive); in test [8], 0.49; in test [9], -0.218; in test [10], 0.234 (inactive); in test [11], -0.375; in test [12], -1.97 (inactive). Moreover, the z-score was 0.0171 (inactive) in test [13]; 1.08 (inactive) in [15]; -1.59 (inactive) in [16]; 0.766 (inactive) in test [17]; 1.36 (inactive) in test [18]; 0.131 in test [19]. For the same molecule, the composite z-score in test [14] was -1.41 (inactive); in test [20], -0.126.
Turning to `COC(=O)[C@@]1(Cc2ccccc2)[C@H]2c3cc(C(=O)N4CCCC4)n(C)c3C[C@H]2CN1C(=O)c1ccccc1`, the z-score was -1.14 in [1]; 0.167 in test [2]; -1.24 in test [3]; 0.143 in test [4]; -0.284 in test [5]; 0.533 in test [6]. The z-score in test [7] is -0.469 (inactive); in [8], -0.0143; in test [9], -0.827; in test [10] it was -0.526 (inactive); in test [11], -0.533; in test [12] it was 0.211 (inactive). Further, the z-score is -1.48 (inactive) in [13]; 0.976 (inactive) in test [15]; 0.513 (inactive) in [16]; -0.396 (inactive) in test [17]; -0.0676 (inactive) in test [18]; -0.705 in [19]. Besides, the composite z-score in test [14] was 0.381 (inactive); in [20], 0.391.
For the molecule `CCCNC(=O)[C@@]1(c2ccc([N+](=O)[O-])cc2)CC(=O)N(CC23CC4CC(CC(C4)C2)C3)[C@@H]1c1ccc(CO)cc1`, the z-score in [1] was -1.05; in [2], -0.35; in test [3], -1.67; in test [4] it was -3.54; in [5], -3.38; in [6], -0.99. Further, the z-score was -0.141 (inactive) in [7]; -0.769 in [8]; -1.05 in [9]; -2.9 (inactive) in test [10]; -1.8 in test [11]; 1.07 (inactive) in test [12]. The z-score is -3.32 (inactive) in test [13]; 0.416 (inactive) in test [15]; 1.05 (inactive) in test [16]; -0.421 (inactive) in test [17]; -0.391 (inactive) in [18]; -3.71 in [19]. Also, the composite z-score in [14] was -0.225 (inactive); in [20] it was 0.182.
Consider `CN(C)CCCCCCNC(=O)[C@H]1C[C@H]2C(=O)N[C@@H](CCCCN)C(=O)N2[C@H]1c1ccc(O)cc1`, for which the z-score in test [1] was -0.466; in [2], 0.71; in test [3] it was 0.266; in test [4], -1.05; in test [5] it was -0.0908; in [6], 0.758. The z-score is -0.935 (inactive) in test [7]; -0.773 in [8]; 0.237 in [9]; 0.283 (inactive) in test [10]; -0.807 in test [11]; 0.293 (inactive) in [12]. Also, the z-score in test [13] was -0.249 (inactive); in test [15] it was 0.808 (inactive); in test [16], 0.0384 (inactive); in test [17] it was -0.108 (inactive); in test [18], 0.267 (inactive); in [19], 0.263. Also, the composite z-score in [14] was 1.31 (inactive); in test [20] it was 2.64.
Take `O=c1cccc(C=Cc2ccccc2)o1`: the z-score in test [1] is -0.523; in [2], -0.601; in test [3], 0.645; in [4], -0.571; in test [5] it was -0.743; in [6], 0.053. Moreover, the z-score in test [7] is 0.355 (inactive); in [8], 0.629; in test [9], -0.969; in [10], 0.261 (inactive); in test [11] it was 0.266; in test [12], -2.09 (inactive). The z-score is 0.835 (inactive) in test [13]; -0.212 (inactive) in [15]; -0.0064 (inactive) in test [16]; -0.131 (inactive) in test [17]; 0.761 (inactive) in [18]; -0.0628 in test [19]. Also, the composite z-score in test [14] was 0.0681 (inactive); in [20], -0.248.
